Test results reported in PubChem BioAssay.
Records with an inconclusive call do not appear. Activity calls are given as the source filed them.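 How the source made its calls, unless noted: active means viability loss from added drug above about 55%, and viability with drug at most 40%, in both replicates (limit read from the data, passing the limit was not always enough); inconclusive means both conditions met in only one replicate; inactive means neither replicate meets both conditions.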

Experiments:
[1] = Her2 expression decrease, cell viability multiplex – SKBR3 breast tumor cells, AlphaScreen, ATP viability, primary screen (AID 461;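 active means Her2 level under about 52% in both replicate screens, with viability over 70% of control, limit read from the data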;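 on Her2 level: lower value means less Her2 protein in the cells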;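 on viability: percent of carrier control wells set as 100% viability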); details: SKBR3 Her2 protein level, 18-24 h, measured here: SKBR3 viability, ATP luminescence, at 10 µM
[2] = target: Receptor tyrosine-protein kinase erbB-2 (Homo sapiens) (UniProt P04626); experiment: as above; details: 18-24 h, at 10 µM, stronger effect = lower value
Chain of Receptor tyrosine-protein kinase erbB-2 (Homo sapiens) (P04626 whole entry, looked up): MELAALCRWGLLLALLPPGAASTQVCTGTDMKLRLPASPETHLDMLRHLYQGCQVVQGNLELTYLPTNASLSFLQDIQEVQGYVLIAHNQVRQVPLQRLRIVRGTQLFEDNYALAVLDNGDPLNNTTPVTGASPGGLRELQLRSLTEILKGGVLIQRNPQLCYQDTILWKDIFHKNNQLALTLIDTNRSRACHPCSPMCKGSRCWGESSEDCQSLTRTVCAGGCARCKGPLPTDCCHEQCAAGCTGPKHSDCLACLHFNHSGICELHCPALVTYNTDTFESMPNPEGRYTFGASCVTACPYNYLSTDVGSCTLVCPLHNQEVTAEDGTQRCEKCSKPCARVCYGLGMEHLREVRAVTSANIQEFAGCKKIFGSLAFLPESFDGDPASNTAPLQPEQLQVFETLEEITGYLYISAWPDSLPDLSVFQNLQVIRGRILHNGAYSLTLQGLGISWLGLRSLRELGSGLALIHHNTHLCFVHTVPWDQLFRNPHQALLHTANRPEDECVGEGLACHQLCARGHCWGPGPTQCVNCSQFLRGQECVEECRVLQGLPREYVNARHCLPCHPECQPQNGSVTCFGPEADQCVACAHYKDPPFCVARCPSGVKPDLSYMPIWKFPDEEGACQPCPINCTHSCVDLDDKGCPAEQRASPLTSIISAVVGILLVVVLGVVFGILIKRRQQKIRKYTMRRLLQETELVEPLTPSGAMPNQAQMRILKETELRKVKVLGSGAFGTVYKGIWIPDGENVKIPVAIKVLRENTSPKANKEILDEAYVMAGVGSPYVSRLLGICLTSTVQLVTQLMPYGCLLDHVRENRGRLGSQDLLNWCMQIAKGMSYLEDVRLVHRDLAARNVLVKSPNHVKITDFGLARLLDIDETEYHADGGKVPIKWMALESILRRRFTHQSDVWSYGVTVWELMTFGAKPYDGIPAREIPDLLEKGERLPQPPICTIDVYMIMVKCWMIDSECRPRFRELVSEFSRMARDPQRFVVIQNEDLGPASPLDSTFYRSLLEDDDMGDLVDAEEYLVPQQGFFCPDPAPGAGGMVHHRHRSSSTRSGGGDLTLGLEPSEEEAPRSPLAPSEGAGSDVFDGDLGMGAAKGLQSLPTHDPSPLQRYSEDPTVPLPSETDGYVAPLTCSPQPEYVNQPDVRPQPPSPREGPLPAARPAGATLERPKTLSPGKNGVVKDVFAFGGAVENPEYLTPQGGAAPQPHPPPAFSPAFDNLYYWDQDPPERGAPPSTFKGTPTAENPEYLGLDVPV

[3] = reduced viability of SK-BR-3 breast cancer cells – cell-based, 24 h, human, pilot screen (AID 572;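 active means viability at or below 10% of carrier control in both of two separate runs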;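 further: compound exposure lasted between 18 and 24 h rather than exactly 24 h; 100% = carrier-treated control wells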); details: SK-BR-3 viability, CellTiter-Glo luminescence, at 10 µM, stronger effect = lower value
[4] = HUVEC growth inhibition – cell-based, human, primary screen (AID 575;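 active means viability at or below 30% in both replicate assays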;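 further: 100% = median of untreated cell wells with 0.1% DMSO on each plate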); details: HUVEC proliferation, CellTiter-Glo luminescence, 72 h; at 10 µM; stronger effect = lower value
[5] = H69AR cell proliferation blockers – human, duplicate replicates, primary screen (AID 580;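 active means viability at or under a set limit in both replicates, limit being median viability minus 3 SD, cut at about 48% in these data, passing the limit was not always enough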;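 further: 100% = mean luminescence of untreated wells and 0% = no signal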); details: H69AR lung tumor cells viability, ATP luminescence, 72 h; at 10 µM; stronger effect = lower value
[6] = MRP1 drug-resistance reversers in H69AR cells – cell-based, doxorubicin co-treatment, pilot screen (AID 601); details: CellTiter-Glo, 72 h, at 10 µM; for differential viability (reversal): stronger effect = higher value
[7] = yeast transport mutant growth inhibition pilot in 384-well plates, post-Golgi transport modulator project (AID 636; in the data active means inhibition above about 31%); details: absorbance 615 nm, about 18 h, stronger effect = higher value
[8] = growth suppression of yeast trafficking mutant, preliminary HTS, modulators of trafficking downstream of Golgi apparatus project, 1536-format plate, OD 615 nm (AID 637; in the data active means inhibition above about 30%); details: yeast transport mutant growth, absorbance 615 nm, 18 h; stronger effect = higher value
[9] = S. cerevisiae growth inhibition in permissive medium (OD615), pilot counter-assay for S. cerevisiae lifespan shortening project, permissive growth control (AID 705;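 active means growth inhibition above 25% in both replicates, a cutoff set 3 SD above the mean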); details: OD615, 24 h, at 10 µM, stronger effect = higher value
[10] = S. cerevisiae growth inhibition in restrictive medium, OD615, pilot screen, restrictive growth control, yeast lifespan reduction project (AID 706;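 active means growth inhibition above a set limit, 3 SD over mean compound inhibition, in both replicates, cut at about 43% in these data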;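 further: modified DeaD lifespan yeast strain shifted to restrictive glucose medium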); details: OD615, 48 h, at 10 µM, stronger effect = higher value
[11] = doxorubicin toxicity protection in MRP-1 cells – H69AR cells, CellTiter-Glo, duplicate, MRP-1 activator project, pilot screen (AID 807;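 active means viability increase at or above a cutoff of the median across tested compounds plus 3 SD, cut at about 8.5% in these data, passing the limit was not always enough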;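 further: compound pretreatment 18-22 h then 72 h combined with doxorubicin; 0% = doxorubicin alone and 100% = vehicle without doxorubicin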); details: H69AR viability with doxorubicin, CellTiter-Glo luminescence; at 10 µM; stronger effect = higher value
[12] = viability of HCT116 without oncogenic beta-catenin – human colon tumor cells, pilot screen (AID 823;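 active means cell viability at or below a set limit in both duplicate runs, the limit being the all-compound median minus 4 SD, cut at about 23% in these data, passing the limit was not always enough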;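 further: 0% = wells killed by 20 µM Hyamine and 100% = untreated DMSO cell wells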); details: HCT116 beta-catenin knockout viability, CellTiter-Glo, 60 h; at 10 µM; stronger effect = lower value
[13] = viability of PTEN-null HCT116 cells – cell-based, HCT116 clonal line, CellTiter-Glo, pilot screen (AID 824;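 active means viability at or below 27.92% in each of two runs, the all-compound median minus 4 SD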;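 further: 0% = 20 µM Hyamine control and 100% = vehicle cell control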); details: HCT116 PTEN-deleted viability, 60 h, at 10 µM, stronger effect = lower value
[14] = RAM pathway blockade in budding yeast – dse1pr::URA3 reporter, 5-FOA selection, pilot screen (AID 869;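 active means inhibition over a set limit, the all-compound mean plus 3 SD, in both replicate runs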;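 further: 0% = DMSO wells with no growth and 100% = 10 µM 1-NA-PP1 with full growth; RAM network block rescues cells from 5-FOA so hits raise OD615 growth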); details: S. cerevisiae dse1pr::URA3 5-FOA growth, OD615, 2 d; at 10 µM; stronger effect = higher value; strain carries analog-sensitive mutant Cbk1 kinase
[15] = RAM signaling pathway blockade in yeast – S. cerevisiae, Pdr1DBD-CYC8 efflux-inhibited sensitized strain, primary screen (AID 1298;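 active means RAM network inhibition above 8.4% in each of two replicates, 3 SD over the compound average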;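 further: 0% = DMSO untreated cells without growth and 100% = 10 µM 1-NA-PP1 full growth; higher means more yeast growth rescued from 5-FOA killing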); details: S. cerevisiae cbk1-as DSE1-URA3 strain, 5-FOA growth OD615, 2 d; at 50 µM; stronger effect = higher value
[16] = H69AR cells + 2 uM doxorubicin, measured here: viability with 2 uM doxorubicin, stronger effect = lower value
[17] = H69AR cells, compound alone cytotoxicity

SMILES | viability [1] [%] | Her2 level [2] | viability [3] | viability [4] | viability [5] | differential viability (reversal) ([6]; H69AR cells + 2 uM doxorubicin) | viability [6, 16] [%] | viability [6, 17] [%] | inhibition [7] | inhibition [8] | growth inhibition [9] | growth inhibition [10] | viability increase [11] | viability [12] | viability [13] | inhibition [14] | RAM network inhibition [15]
COc1ccc(/C=N/O)cc1COc1ccc(NC(C)=O)cc1 | 115 | 98% (inactive) | 115% (inactive) | 102% (inactive) | 103% (inactive) | 13.2% (inactive) | 90.2 | 103 | -4.32% (inactive) | 1.9% (inactive) | -5.25% (inactive) | -2.58% (inactive) | -0.85% (inactive) | 90.9% (inactive) | 93.4% (inactive) | 0.83% (inactive) | 0.92% (inactive)
O=C1c2ccccc2C(Nc2ccc3c(c2)OCCO3)N1Cc1ccc2c(c1)OCO2 (stereo not given) | 91 | 94.5% (inactive) | 91% (inactive) | 64.8% (inactive) | 86.4% (inactive) | -4.04% (inactive) | 90.4 | 86.4 | -5.73% (inactive) | 0.5% (inactive) | -4.37% (inactive) | 8.02% (inactive) | 0.68% (inactive) | 82.2% (inactive) | 72.2% (inactive) | 2.92% (inactive) | 4.31% (inactive)
COc1ccc(-n2c(=O)c3c4c(sc3n3cnnc23)CC(C)CC4)cc1 (stereo not given) | 95.5 | 88.5% (inactive) | 95.5% (inactive) | 67.8% (inactive) | 72.2% (inactive) | 21.2% (inactive) | 51 | 72.2 | -8.11% (inactive) | 0.98% (inactive) | -10.9% (inactive) | 9.5% (inactive) | -5.52% (inactive) | 87.8% (inactive) | 92.2% (inactive) | -0.585% (inactive) | 2.05% (inactive)
Cc1cccc(Cn2c(SCC(=O)Nc3ccccc3)nc3c2c(=O)[nH]c(=O)n3C)c1 | 81.5 | 97% (inactive) | 81.5% (inactive) | 93.9% (inactive) | 81.8% (inactive) | -0.02% (inactive) | 81.8 | 81.8 | -1.33% (inactive) | 0% (inactive) | -12.4% (inactive) | -8.03% (inactive) | -1.01% (inactive) | 91% (inactive) | 71% (inactive) | 1.79% (inactive) | 5.01% (inactive)
CCCc1cc(C(=O)Nc2ccc(C(C)=O)cc2)no1 | 80.5 | 91% (inactive) | 80.5% (inactive) | 77.7% (inactive) | 99.5% (inactive) | 5.59% (inactive) | 93.9 | 99.5 | 1.92% (inactive) | -1% (inactive) | -0.51% (inactive) | -1.09% (inactive) | -0.27% (inactive) | 98.5% (inactive) | 104% (inactive) | 2.74% (inactive) | 6.52% (inactive)
COc1ccc(C(=O)Oc2c(CN3CCOCC3)cc(Cl)c3cccnc23)cc1OC | 93 | 95.5% (inactive) | 93% (inactive) | 71.8% (inactive) | 1.58% (active) | -0.17% (inactive) | 1.75 | 1.58 | -5.87% (inactive) | -6.23% (inactive) | -12.6% (inactive) | -19.1% (inactive) | -8.29% (inactive) | 9.93% (active) | 5.98% (active) | 1.39% (inactive) | 0.26% (inactive)
CCOC(=O)c1ccc(NC(=O)CC2SC(=NC)N(C)C2=O)cc1 (stereo not given) | 107 | 88.5% (inactive) | 107% (inactive) | 110% (inactive) | 105% (inactive) | 16.6% (inactive) | 88.7 | 105 | -3.03% (inactive) | -1.9% (inactive) | 6.34% (inactive) | 11.4% (inactive) | -0.46% (inactive) | 101% (inactive) | 97.8% (inactive) | 2.03% (inactive) | 2.16% (inactive)
O=C(C1CCCN1S(=O)(=O)c1cccc2cccnc12)N1CCn2c1nc1ccccc12 (stereo not given) | 100 | 84.5% (inactive) | 100% (inactive) | 64.9% (inactive) | 94.1% (inactive) | 1.47% (inactive) | 92.6 | 94.1 | 0.9% (inactive) | 4.67% (inactive) | -4.09% (inactive) | 4.54% (inactive) | 0.79% (inactive) | 97.4% (inactive) | 101% (inactive) | 0.235% (inactive) | 1.58% (inactive)
COc1ccc(C2CC(c3cccc(C)c3)n3ncnc3N2)cc1 (stereo not given) | 87.5 | 89% (inactive) | 87.5% (inactive) | 88.8% (inactive) | 91.4% (inactive) | -5.74% (inactive) | 97.2 | 91.4 | 5.6% (inactive) | -9.02% (inactive) | 1.04% (inactive) | 5.56% (inactive) | -1.57% (inactive) | 100% (inactive) | 86.1% (inactive) | 0.22% (inactive) | -0.53% (inactive)
COc1ccc(S(=O)(=O)N2CCCC2C(=O)Nc2ccc(O)cc2)cc1 (stereo not given) | 93.5 | 106% (inactive) | 93.5% (inactive) | 92.6% (inactive) | 98.4% (inactive) | 3.97% (inactive) | 94.4 | 98.4 | 0.13% (inactive) | -4.92% (inactive) | -1.65% (inactive) | 2.76% (inactive) | -0.78% (inactive) | 108% (inactive) | 108% (inactive) | 1.98% (inactive) | 4.8% (inactive)
